Measurements taken from PubChem BioAssay AID1159580 (chemical genetic matrix, 2015).
In all, about 5,500 compounds went through this assay and about 2,000 (36%) were called active. Not shown: some 18% with an inconclusive outcome. No stated cut-off is given here; in the data, active means normalized growth mostly below about 0.91 (no sharp cut-off); inconclusive means no clear call, values can overlap the other calls; inactive means mostly above about 0.92. The list shows a part of the results.

Assay: chemical genetic growth profiling, strain panel (AID 1159580);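 further: tested at 20 µM; growth read once vehicle control cultures reached saturation at 30 °C; 1 = growth at the plate median or of vehicle wells; lower values mean less growth of the strain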
Conditions: growth OD

Measured: normalized growth

S=c1[nH]c2ccccc2s1
inactive: S. cerevisiae deletion strains, locus YKL009W, strain mrt4, active compounds read low 0.996 | S. cerevisiae deletion strains, locus YKL068W, active compounds read low 1.02 | S. cerevisiae deletion strains, locus YKL085W, strain MDH1 (second series), active compounds read low 1.01 | S. cerevisiae deletion strains, locus YKL085W, strain MDH1, active compounds read low 1.01 | S. cerevisiae deletion strains, locus YKL160W, strain elf1, active compounds read low 1.01 | S. cerevisiae deletion strains, locus YKL190W, strain CNB1, active compounds read low 0.99 | S. cerevisiae deletion strains, locus YKR001C, strain vps1, active compounds read low 0.954 | S. cerevisiae deletion strains, locus YKR026C, strain gcn3, active compounds read low 0.992 | S. cerevisiae deletion strains, locus YKR091W, strain srl3, active compounds read low 0.999 | S. cerevisiae deletion strains, locus YLL001W, strain dnm1, active compounds read low 0.992 | S. cerevisiae deletion strains, locus YLL026W, active compounds read low 0.989 | S. cerevisiae deletion strains, locus YLL041C, strain sdh2, active compounds read low 0.98 | S. cerevisiae deletion strains, locus YLR027C, strain aat2, active compounds read low 0.972 | S. cerevisiae deletion strains, locus YLR039C, strain RIC1, active compounds read low 0.858 | S. cerevisiae deletion strains, locus YLR058C, strain SHM2, active compounds read low 0.962 | S. cerevisiae deletion strains, locus YLR102C, strain apc9, active compounds read low 1.01 | S. cerevisiae deletion strains, locus YLR113W, strain HOG1, active compounds read low 0.919 | S. cerevisiae deletion strains, locus YLR221C, strain rsa3, active compounds read low 0.936 | S. cerevisiae deletion strains, locus YLR258W, strain gsy2, active compounds read low 0.988 | S. cerevisiae deletion strains, locus YLR262C, strain YPT6, active compounds read low 0.921 | S. cerevisiae deletion strains, locus YLR268W, strain sec22, active compounds read low 0.932 | S. cerevisiae deletion strains, locus YLR320W, strain mms22, active compounds read low 0.967 | S. cerevisiae deletion strains, locus YLR330W, strain CHS5, active compounds read low 0.997 | S. cerevisiae deletion strains, locus YLR342W, strain FKS1 (second series), active compounds read low 0.808 | S. cerevisiae deletion strains, locus YLR342W, strain FKS1, active compounds read low 0.972 | S. cerevisiae deletion strains, locus YLR357W, strain rsc2, active compounds read low 0.879 | S. cerevisiae deletion strains, locus YLR370C, strain arc18, active compounds read low 0.971 | S. cerevisiae deletion strains, locus YLR371W, strain rom2, active compounds read low 1.01 | S. cerevisiae deletion strains, locus YLR384C, strain iki3, active compounds read low 0.982 | S. cerevisiae deletion strains, locus YLR418C, strain cdc73, active compounds read low 0.907 | S. cerevisiae deletion strains, locus YML016C, strain PPZ1, active compounds read low 0.973 | S. cerevisiae deletion strains, locus YML032C, strain rad52, active compounds read low 1 | S. cerevisiae deletion strains, locus YML120C, strain ndi1, active compounds read low 1.07 | S. cerevisiae deletion strains, locus YML124C, strain tub3, active compounds read low 1.01 | S. cerevisiae deletion strains, locus YMR058W, strain fet3, active compounds read low 0.947 | S. cerevisiae deletion strains, locus YMR078C, strain ctf18, active compounds read low 1 | S. cerevisiae deletion strains, locus YMR125W, strain sto1, active compounds read low 1.11 | S. cerevisiae deletion strains, locus YMR129W, active compounds read low 0.993 | S. cerevisiae deletion strains, locus YMR205C, strain PFK2, active compounds read low 1.03 | S. cerevisiae deletion strains, locus YMR223W, strain ubp8, active compounds read low 0.95 | S. cerevisiae deletion strains, locus YMR231W, strain pep5, active compounds read low 0.973 | S. cerevisiae deletion strains, locus YMR263W, strain SAP30, active compounds read low 0.994 | S. cerevisiae deletion strains, locus YMR307W, strain GAS1, active compounds read low 0.862 | S. cerevisiae deletion strains, locus YNL067W, strain RPL9B, active compounds read low 0.992 | S. cerevisiae deletion strains, locus YNL071W, strain lat1, active compounds read low 0.929 | S. cerevisiae deletion strains, locus YNL128W, strain TEP1, active compounds read low 1.02 | S. cerevisiae deletion strains, locus YNL153C, strain GIM3, active compounds read low 0.973 | S. cerevisiae deletion strains, locus YNL209W, strain ssb2, active compounds read low 0.984 | S. cerevisiae deletion strains, locus YNL233W, strain BNI4, active compounds read low 0.985 | S. cerevisiae deletion strains, locus YNL248C, strain rpa49, active compounds read low 0.974 | S. cerevisiae deletion strains, locus YNL250W, strain rad50, active compounds read low 1.01 | S. cerevisiae deletion strains, locus YNL271C, strain bni1, active compounds read low 0.99 | S. cerevisiae deletion strains, locus YNL298W, strain CLA4, active compounds read low 1.01 | S. cerevisiae deletion strains, locus YNL307C, strain MCK1, active compounds read low 0.97 | S. cerevisiae deletion strains, locus YNL322C, strain KRE1 (second series), active compounds read low 1.02 | S. cerevisiae deletion strains, locus YNL322C, strain KRE1, active compounds read low 1 | S. cerevisiae deletion strains, locus YNR049C, strain mso1, active compounds read low 0.983 | S. cerevisiae deletion strains, locus YNR052C, strain pop2, active compounds read low 0.984 | S. cerevisiae deletion strains, locus YOL012C, strain htz1 0.93 | S. cerevisiae deletion strains, locus YOL147C, strain pex11, active compounds read low 0.99 | S. cerevisiae deletion strains, locus YOR001W, strain rrp6, active compounds read low 0.943 | S. cerevisiae deletion strains, locus YOR061W, strain CKA2, active compounds read low 0.985 | S. cerevisiae deletion strains, locus YOR069W, strain VPS5, active compounds read low 0.99 | S. cerevisiae deletion strains, locus YOR070C, strain gyp1, active compounds read low 0.97 | S. cerevisiae deletion strains, locus YOR080W, strain dia2, active compounds read low 0.992 | S. cerevisiae deletion strains, locus YOR083W, strain WHI5, active compounds read low 0.997 | S. cerevisiae deletion strains, locus YOR136W, strain idh2, active compounds read low 0.999 | S. cerevisiae deletion strains, locus YOR144C, strain elg1, active compounds read low 1.01 | S. cerevisiae deletion strains, locus YOR184W, strain ser1, active compounds read low 0.88 | S. cerevisiae deletion strains, locus YOR265W, strain rbl2, active compounds read low 0.976 | S. cerevisiae deletion strains, locus YOR270C, strain vph1, active compounds read low 0.834 | S. cerevisiae deletion strains, locus YOR290C, strain snf2, active compounds read low 0.991 | S. cerevisiae deletion strains, locus YOR316C, strain cot1, active compounds read low 1.02 | S. cerevisiae deletion strains, locus YPL055C, strain LGE1, active compounds read low 0.987 | S. cerevisiae deletion strains, locus YPL078C, strain atp4, active compounds read low 1 | S. cerevisiae deletion strains, locus YPL106C, strain sse1, active compounds read low 0.986 | S. cerevisiae deletion strains, locus YPL240C, strain hsp82, active compounds read low 0.986 | S. cerevisiae deletion strains, locus YPL241C, strain CIN2, active compounds read low 0.998 | S. cerevisiae deletion strains, locus YPL256C, strain CLN2, active compounds read low 0.904 | S. cerevisiae deletion strains, locus YPR119W, strain clb2, active compounds read low 1.02 | S. cerevisiae deletion strains, locus YPR141C, strain kar3, active compounds read low 1.01 | S. cerevisiae deletion strains, locus YPR163C, strain tif3, active compounds read low 1 | S. cerevisiae deletion strains, locus YPR167C, strain met16, active compounds read low 1.02 | S. cerevisiae deletion strains, strain wtn01, active compounds read low 0.977 | S. cerevisiae strains, strain wild type, active compounds read low 0.996
active: S. cerevisiae deletion strains, locus YLR262C, strain YPT6 (second series), active compounds read low 0.82 | S. cerevisiae deletion strains, locus YNL183C, strain NPR1, active compounds read low 0.751 | S. cerevisiae deletion strains, locus YOL006C, strain TOP1, active compounds read low 0.417 | S. cerevisiae deletion strains, locus YOR106W, strain vam3, active compounds read low 0.865 | S. cerevisiae deletion strains, locus YOR231W, strain MKK1, active compounds read low 0.798 | S. cerevisiae deletion strains, locus YPL051W, strain arl3, active compounds read low 0.904
